PubChem BioAssay (Tox21)
Results filed as inconclusive are left out. Calls of active or inactive are those of the source. Unless noted, calls follow the shape of the full dose curve.

Key:
[1] = qHTS assay to identify small molecule antagonists of the sonic hedgehog signaling (Shh) pathway (AID 1259369); also: nearly all actives have a fitted effect of over 45% in size; also: potency is read from the fitted curve at half-maximal effect
In short: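 Stable Gli1-Luc reporter NIH/3T3 clone; quantitative HTS in stimulated mode with conditioned medium. Luminescence measured after 24hr compound treatment at 37 C.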

[2] = qHTS assay to identify small molecule agonists of the androgen receptor (AR) signaling pathway in the presence of an antagonist - cell viability counter screen (AID 1259379; active = well fitted curve in the direction sought with a large enough effect in the repeat runs; an effect the other way counts as inactive or inconclusive;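 also: MDA-kb2 human breast cancer cells carrying an MMTV luciferase reporter; series mostly up to about 92 µM; nearly all actives have a fitted effect of over 25% in size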)
In short: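 Nilutamide-containing (3.0uM final) MDA-kb2 cultures, 3,000 cells/well, were treated with compounds across 15 concentrations. After 16 hr at 37C with no CO2, cell viability was determined by CellTiter-Fluor fluorescence in the luciferase assay wells.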

[3] = qHTS assay to identify small molecule agonists of the estrogen receptor beta (ER-beta) signaling pathway - cell viability counter screen (AID 1259380; active = well fitted curve in the direction sought with a large enough effect in the repeat runs; an effect the other way counts as inactive or inconclusive; also: nearly all actives have a fitted effect of over 30% in size; also: potency is read from the fitted curve at half-maximal effect)
In short: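 Steps: plate ER-beta-UAS-bla HEK293T cells, rest 6 hr; add compounds in DMSO; incubate 16 hr at 37C, 5% CO2; add FRET substrate 2 hr; add CellTiter-Glo, wait 30 min at room temperature; read luminescence.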

[4] = target: Androgen receptor (Homo sapiens) (UniProt P10275); test: qHTS assay to identify small molecule agonists of the androgen receptor (AR) signaling pathway in the presence of an antagonist (AID 1259381); also: nearly all actives have a fitted effect of over 15% in size
Chain of Androgen receptor (Homo sapiens) (P10275 whole entry, looked up): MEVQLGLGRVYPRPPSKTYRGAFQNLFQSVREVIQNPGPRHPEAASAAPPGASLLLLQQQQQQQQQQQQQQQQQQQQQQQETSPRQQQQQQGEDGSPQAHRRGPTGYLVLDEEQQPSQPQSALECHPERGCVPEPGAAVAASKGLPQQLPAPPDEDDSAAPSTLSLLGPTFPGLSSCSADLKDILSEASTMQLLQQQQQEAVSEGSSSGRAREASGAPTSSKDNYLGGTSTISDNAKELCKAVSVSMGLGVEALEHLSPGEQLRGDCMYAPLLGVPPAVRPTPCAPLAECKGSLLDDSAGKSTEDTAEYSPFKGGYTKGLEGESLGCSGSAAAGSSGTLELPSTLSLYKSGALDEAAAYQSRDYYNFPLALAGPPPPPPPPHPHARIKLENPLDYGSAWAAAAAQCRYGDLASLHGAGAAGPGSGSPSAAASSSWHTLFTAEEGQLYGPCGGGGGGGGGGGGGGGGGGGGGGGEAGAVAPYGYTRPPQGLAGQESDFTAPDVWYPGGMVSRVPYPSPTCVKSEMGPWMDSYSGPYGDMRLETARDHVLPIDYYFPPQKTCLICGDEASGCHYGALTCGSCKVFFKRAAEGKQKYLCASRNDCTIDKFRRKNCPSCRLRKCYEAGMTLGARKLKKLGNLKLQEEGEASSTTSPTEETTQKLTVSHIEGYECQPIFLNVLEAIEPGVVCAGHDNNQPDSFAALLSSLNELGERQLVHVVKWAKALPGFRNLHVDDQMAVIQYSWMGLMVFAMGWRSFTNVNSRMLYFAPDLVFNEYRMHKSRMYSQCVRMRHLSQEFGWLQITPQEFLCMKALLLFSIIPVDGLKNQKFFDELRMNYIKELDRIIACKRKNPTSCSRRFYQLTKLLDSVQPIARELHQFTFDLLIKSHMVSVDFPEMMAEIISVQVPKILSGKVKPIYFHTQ
In short: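 Reporter-gene luminescence from MDA-kb2 cells exposed 16hr at 37C (0% CO2) to 15-point compound titrations with 3.0uM final nilutamide as AR antagonist.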

[5] = qHTS assay to identify small molecule antagonists of the estrogen receptor beta (ER-beta) signaling pathway - cell viability counter screen (AID 1259382; active = well fitted curve in the direction sought with a large enough effect in the repeat runs; an effect the other way counts as inactive or inconclusive; also: series mostly up to about 92 µM; nearly all actives have a fitted effect of over 55% in size)
In short: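 Viability is scored by CellTiter-Glo luminescence (30 min, room temperature) in ER-beta-UAS-bla HEK293T wells already read for reporter fluorescence. Compound exposure lasts 16 hr at 37C alongside 1nM 17-beta-estradiol in charcoal-stripped serum medium.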

[6] = qHTS assay to identify small molecule agonists or antagonists of the thyroid stimulating hormone receptor (TSHR) signaling pathway - wild type cell line counter screen (AID 1259384)
In short: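 Wild-type Hek293 cells, 800/well, 18 h at 37C, then compound with Ro20-1724 for 30 min RT. cAMP by HTRF (cAMP-d2/anti-cAMP cryptate), 1 h RT, fluorescence read. 15 concentrations, triplicates.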

[7] = target: Thyrotropin receptor (Homo sapiens) (UniProt P16473); test: qHTS assay to identify small molecule antagonists of the thyroid stimulating hormone receptor (TSHR) signaling pathway (AID 1259385); also: nearly all actives have a fitted effect of over 20% in size
Chain of Thyrotropin receptor (Homo sapiens) (P16473 whole entry, looked up): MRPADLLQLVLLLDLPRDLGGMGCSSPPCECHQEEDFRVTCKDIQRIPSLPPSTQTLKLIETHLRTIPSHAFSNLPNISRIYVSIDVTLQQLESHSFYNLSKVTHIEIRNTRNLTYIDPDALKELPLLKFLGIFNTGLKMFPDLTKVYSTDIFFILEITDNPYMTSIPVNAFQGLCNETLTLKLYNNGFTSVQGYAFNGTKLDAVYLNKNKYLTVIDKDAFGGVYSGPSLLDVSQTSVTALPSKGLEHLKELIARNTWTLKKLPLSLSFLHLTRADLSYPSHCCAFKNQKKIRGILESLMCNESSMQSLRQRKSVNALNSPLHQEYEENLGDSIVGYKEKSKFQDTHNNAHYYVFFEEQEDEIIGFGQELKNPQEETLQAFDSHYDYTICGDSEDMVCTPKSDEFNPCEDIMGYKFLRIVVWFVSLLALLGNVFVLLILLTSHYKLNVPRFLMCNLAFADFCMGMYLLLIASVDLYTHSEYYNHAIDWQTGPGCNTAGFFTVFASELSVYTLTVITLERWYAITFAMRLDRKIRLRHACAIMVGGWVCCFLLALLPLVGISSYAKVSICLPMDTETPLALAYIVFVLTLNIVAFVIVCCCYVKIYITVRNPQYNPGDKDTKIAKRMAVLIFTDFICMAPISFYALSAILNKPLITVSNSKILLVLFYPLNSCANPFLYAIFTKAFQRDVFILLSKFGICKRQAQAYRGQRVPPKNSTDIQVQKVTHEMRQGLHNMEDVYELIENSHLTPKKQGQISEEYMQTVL
In short: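 TSHR-HEK293 cells (800/well) plated 18 h, then compounds with Ro20-1724 and TSH at 1.5 ng/mL final, 30 min at room temperature. cAMP quantified by HTRF (cAMP-d2/anti-cAMP-cryptate, 1 h); 15 concentrations in triplicate.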

[8] = qHTS assay to identify small molecule agonists of the estrogen receptor alpha (ER-alpha) signaling pathway in the presence of an antagonist - cell viability counter screen (AID 1259386; active = well fitted curve in the direction sought with a large enough effect in the repeat runs; an effect the other way counts as inactive or inconclusive;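 also: series mostly up to about 92 µM; cells exposed to compounds for 22 h at 37 °C before the viability read; nearly all actives have a fitted effect of over 30% in size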)
In short: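 In this counter screen, compound effects on VM7Luc4E2 viability were tested in the presence of the antagonist ICI-182,780 at 10.0nM final. Compounds were dosed at 15 concentrations, exposure lasted 22hr, and the CellTiter-Fluor signal was read.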

[9] = target: Progesterone receptor (Homo sapiens) (UniProt P06401); test: qHTS assay to identify small molecule agonists of the progesterone receptor (PR) signaling pathway (AID 1346784); also: nearly all actives have a fitted effect of over 30% in size
Chain of Progesterone receptor (Homo sapiens) (P06401 whole entry, looked up): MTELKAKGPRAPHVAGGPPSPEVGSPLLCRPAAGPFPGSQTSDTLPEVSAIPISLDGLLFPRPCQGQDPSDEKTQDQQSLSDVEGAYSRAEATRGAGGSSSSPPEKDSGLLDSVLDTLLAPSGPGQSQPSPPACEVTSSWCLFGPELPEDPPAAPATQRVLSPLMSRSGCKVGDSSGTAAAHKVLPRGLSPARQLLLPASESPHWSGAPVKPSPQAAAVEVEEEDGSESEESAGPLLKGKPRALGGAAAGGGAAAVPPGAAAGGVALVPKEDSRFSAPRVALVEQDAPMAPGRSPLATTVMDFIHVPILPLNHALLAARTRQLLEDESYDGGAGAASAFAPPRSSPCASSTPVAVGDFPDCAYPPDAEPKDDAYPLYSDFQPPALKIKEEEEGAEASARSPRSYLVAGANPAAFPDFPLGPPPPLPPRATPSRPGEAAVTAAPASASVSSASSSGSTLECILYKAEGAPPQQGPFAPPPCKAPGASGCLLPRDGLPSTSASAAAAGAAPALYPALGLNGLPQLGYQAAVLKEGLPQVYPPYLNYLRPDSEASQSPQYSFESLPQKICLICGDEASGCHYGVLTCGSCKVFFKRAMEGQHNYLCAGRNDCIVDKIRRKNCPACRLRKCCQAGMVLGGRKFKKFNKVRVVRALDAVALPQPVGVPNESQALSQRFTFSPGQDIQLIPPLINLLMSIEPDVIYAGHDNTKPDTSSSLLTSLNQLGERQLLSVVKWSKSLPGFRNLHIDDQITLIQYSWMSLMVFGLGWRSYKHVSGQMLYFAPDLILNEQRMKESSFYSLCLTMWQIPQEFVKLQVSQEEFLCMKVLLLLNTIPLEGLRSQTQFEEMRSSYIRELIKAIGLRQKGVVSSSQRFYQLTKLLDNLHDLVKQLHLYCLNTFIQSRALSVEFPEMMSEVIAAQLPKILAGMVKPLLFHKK
In short: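 PR-UAS-bla HEK 293T cells carrying a UAS-driven beta-lactamase reporter were seeded in medium with 2% charcoal-stripped FBS, preincubated 6 hr at 37C, then exposed to compounds in DMSO for 16 hr; agonism was read by LiveBLAzer B/G FRET fluorescence.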

[10] = target: Progesterone receptor (Homo sapiens) (UniProt P06401); test: qHTS assay to identify small molecule antagonists of the progesterone receptor (PR) signaling pathway (AID 1346795; active = well fitted inhibition curve with a large enough effect in the signal ratio in the repeat runs, not every such curve was filed as active; the % refers to the signal ratio)
In short: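 PR-UAS-bla HEK293T cells carrying a UAS-driven beta-lactamase reporter were plated in medium with 2% charcoal-stripped FBS and rested 6 hr at 37C. Compounds were added with 1 nM R5020 (final) for 16 hr, then FRET substrate loaded 2 hr at room temperature.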

[11] = qHTS assay to identify small molecule antagonists of the progesterone receptor (PR) signaling pathway - cell viability counter screen (AID 1346798; active = well fitted curve in the direction sought with a large enough effect in the repeat runs; an effect the other way counts as inactive or inconclusive; also: nearly all actives have a fitted effect of over 50% in size; also: potency is read from the fitted curve at half-maximal effect)
In short: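 PR-UAS-bla HEK293T cells in medium with 2% charcoal-stripped FBS were treated with compounds plus R5020 for 16 hr at 37C. Cell viability was then read by CellTiter-Glo luminescence after 30 min at room temperature in the same wells.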

[12] = qHTS assay to identify small molecule agonists of the progesterone receptor (PR) signaling pathway - cell viability counter screen (AID 1346799); also: nearly all actives have a fitted effect of over 45% in size; also: potency is read from the fitted curve at half-maximal effect
In short: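 PR-UAS-bla HEK293T cells, 3,000 per well in medium with 2% charcoal-stripped FBS, were preincubated 6 hr at 37C, then exposed to compounds for 16 hr; viability was read as CellTiter-Glo luminescence after 30 min at room temperature.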

[13] = qHTS assay to identify small molecule antagonists of the TGF-beta/Smad signaling pathway - cell viability counter screen (AID 1346824; active = well fitted curve in the direction sought with a large enough effect in the repeat runs; an effect the other way counts as inactive or inconclusive; also: nearly all actives have a fitted effect of over 50% in size)
In short: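 SBE-bla HEK 293T cells, incubated overnight, then compound plus 0.25 ng/mL TGF-beta1 (stock added) for 5 hr at 37 C. Viability was read in the same wells by CellTiter-Glo luminescence after 30 min at room temperature.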

[14] = qHTS assay to identify small molecule agonists of the TGF-beta/Smad signaling pathway - cell viability counter screen (AID 1346829; active = well fitted curve in the direction sought with a large enough effect in the repeat runs; an effect the other way counts as inactive or inconclusive; also: top concentration of the series differs between compounds; nearly all actives have a fitted effect of over 45% in size)
In short: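 HEK 293T SBE-bla line, 5 hr compound exposure at 37 C, multiplexed CellTiter-Glo viability read by luminescence.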

[15] = qHTS assay to identify small molecule agonists of the TGF-beta/Smad signaling pathway (AID 1346859; active = well fitted activation curve with a large enough effect in the signal ratio in the repeat runs, not every such curve was filed as active; the % refers to the signal ratio; also: series mostly up to about 77 µM)
In short: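 HEK 293T cells stably carrying a beta-lactamase reporter driven by the Smad binding element were seeded overnight, exposed to DMSO-dissolved compounds for 5 hr at 37 C, 5% CO2, then loaded with FRET substrate for 2 hr at room temperature.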

[16] = target: Thyrotropin-releasing hormone receptor (Homo sapiens) (UniProt P34981); test: qHTS assay to identify small molecule antagonists of the thyrotropin-releasing hormone receptor (TRHR) signaling pathway (AID 1346877; active = well fitted inhibition curve with a large enough effect in the repeat runs, not every such curve was filed as active; also: series mostly up to about 51 µM)
Chain of Thyrotropin-releasing hormone receptor (Homo sapiens) (P34981 whole entry, looked up): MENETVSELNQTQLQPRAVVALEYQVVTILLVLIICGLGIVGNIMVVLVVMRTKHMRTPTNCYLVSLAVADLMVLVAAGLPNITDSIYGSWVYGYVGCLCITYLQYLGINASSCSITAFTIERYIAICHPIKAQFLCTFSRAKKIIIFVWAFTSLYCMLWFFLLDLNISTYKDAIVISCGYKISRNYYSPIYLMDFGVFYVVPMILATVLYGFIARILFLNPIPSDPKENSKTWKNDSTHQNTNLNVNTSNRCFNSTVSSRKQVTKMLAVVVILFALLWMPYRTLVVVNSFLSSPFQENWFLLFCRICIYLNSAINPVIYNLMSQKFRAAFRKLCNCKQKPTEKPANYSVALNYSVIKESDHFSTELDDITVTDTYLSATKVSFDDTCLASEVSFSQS
In short: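 Kinetic fluorescence (3 min, 1 s resolution) following stimulation with TRH at 1 nM final; HEK293 cells bearing human TRHR; 5 min compound preincubation at RT; concentration-response over 15 points, triplicates.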

[17] = target: Thyrotropin-releasing hormone receptor (Homo sapiens) (UniProt P34981); test: qHTS assay to identify small molecule agonists of the thyrotropin-releasing hormone receptor (TRHR) signaling pathway (AID 1346891); also: series mostly up to about 58 µM
In short: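 TRHR-expressing HEK293 cells were plated 18 h at 37 °C/5% CO2, loaded with calcium dye 2 h at 37 °C, then given compound in DMSO; fluorescence was read kinetically for 3 min at 1 s intervals.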

[18] = target: Estrogen receptor (Homo sapiens) (UniProt P03372); test: qHTS assay to identify small molecule agonists of the estrogen receptor alpha (ER-alpha) signaling pathway in the presence of an antagonist (AID 1259383); also: top concentration of the series differs between compounds; nearly all actives have a fitted effect of over 15% in size
Chain of Estrogen receptor (Homo sapiens) (P03372 whole entry, looked up): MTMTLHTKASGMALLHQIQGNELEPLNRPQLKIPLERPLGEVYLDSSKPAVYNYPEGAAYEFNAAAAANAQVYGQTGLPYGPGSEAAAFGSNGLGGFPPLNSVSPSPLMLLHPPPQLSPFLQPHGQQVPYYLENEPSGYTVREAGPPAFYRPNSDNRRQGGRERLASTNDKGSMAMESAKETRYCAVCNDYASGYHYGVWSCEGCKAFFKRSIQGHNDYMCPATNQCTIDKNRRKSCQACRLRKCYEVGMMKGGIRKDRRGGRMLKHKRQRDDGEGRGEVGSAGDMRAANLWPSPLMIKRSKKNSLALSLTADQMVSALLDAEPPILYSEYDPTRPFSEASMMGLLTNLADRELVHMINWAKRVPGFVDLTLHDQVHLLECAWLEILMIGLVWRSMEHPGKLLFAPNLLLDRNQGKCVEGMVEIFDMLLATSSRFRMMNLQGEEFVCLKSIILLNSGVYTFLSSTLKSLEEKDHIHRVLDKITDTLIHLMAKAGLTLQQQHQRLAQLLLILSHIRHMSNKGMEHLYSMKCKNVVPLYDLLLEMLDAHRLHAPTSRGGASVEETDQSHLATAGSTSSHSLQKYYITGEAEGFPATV
In short: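 Readout was ERE-driven luciferase luminescence in VM7Luc4E2 cells, which express full-length ER-alpha endogenously. Compounds were tested at 15 concentrations for 22hr alongside 10.0nM ICI-182,780 (final concentration).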

[19] = target: Estrogen receptor beta (Homo sapiens) (UniProt Q92731); test: qHTS assay to identify small molecule antagonists of the estrogen receptor beta (ER-beta) signaling pathway (AID 1259378; active = well fitted inhibition curve with a large enough effect in the signal ratio in the repeat runs, not every such curve was filed as active; the % refers to the signal ratio)
Chain of Estrogen receptor beta (Homo sapiens) (Q92731 whole entry, looked up): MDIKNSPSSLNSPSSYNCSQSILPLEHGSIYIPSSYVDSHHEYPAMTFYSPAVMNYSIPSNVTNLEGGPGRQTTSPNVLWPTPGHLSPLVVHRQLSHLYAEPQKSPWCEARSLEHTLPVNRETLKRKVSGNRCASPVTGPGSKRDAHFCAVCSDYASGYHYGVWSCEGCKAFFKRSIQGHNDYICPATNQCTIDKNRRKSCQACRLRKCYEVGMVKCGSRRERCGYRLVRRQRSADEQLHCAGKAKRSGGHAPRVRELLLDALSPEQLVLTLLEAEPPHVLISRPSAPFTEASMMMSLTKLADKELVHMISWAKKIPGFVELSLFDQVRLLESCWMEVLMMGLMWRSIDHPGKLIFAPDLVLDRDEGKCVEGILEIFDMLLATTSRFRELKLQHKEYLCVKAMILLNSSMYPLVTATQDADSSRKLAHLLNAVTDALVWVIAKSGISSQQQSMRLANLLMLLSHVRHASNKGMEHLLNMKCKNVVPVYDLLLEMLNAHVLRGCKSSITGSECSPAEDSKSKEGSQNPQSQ
In short: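 ER-beta-UAS-bla HEK293T cells in 2% charcoal-stripped FBS medium treated with compound plus 1nM final 17-beta-estradiol for 16 hr at 37C. Beta-lactamase reporter read by FRET substrate fluorescence after 2 hours at room temperature.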

Measured: Potency

CC(COCCO)OCCO (configuration not stated)
not listed: [18] | [19]
inactive: all other assays above

CCCCCCCCCCCC(=O)OC[C@@H](O)[C@H]1OC[C@H](OCCO)[C@H]1OCCO
not listed: [4] | [19]
inactive: all other assays above

CCCCCCCCCCCc1ccccc1
not listed: [4] | [11] | [19]
inactive: all other assays above

CN(C)CCOC(c1ccccc1)c1ccc(Br)cc1 (configuration not stated)
active: [1] 2.11 µM | [3] 23.7 µM | [11] 13.3 µM | [12] 16.8 µM
not listed: [5] | [10] | [19]
inactive: all other assays above

Cc1cccc(Nc2ccccc2)c1
not listed: [10] | [12] | [13] | [16] | [17] | [18] | [19]
inactive: all other assays above

COc1ccc2cccc(CCNC(C)=O)c2c1
not listed: [3] | [6] | [7]
inactive: all other assays above

C[C@@H](c1ncncc1F)C(O)(Cn1cncn1)c1ccc(F)cc1F (some centres not stated)
not listed: [19]
inactive: all other assays above
